About 13,000 (27%) of roughly 48,000 compounds showed an effect of 50% or more. The list shows a part of the results.
test system: Wolbachia pipientis; assay: Anti-Wolbachia Cell-Based Screen; format: functional; parameters: scale not given: in the data most compounds retested in dose-response had high values; conditions: 5 µM

SMILES	Percent Effect
CC(=O)N1CCCn2nc(CNS(=O)(=O)c3cc(C)cs3)cc2C1	-1.939%
CCn1cc(S(=O)(=O)N2CCCSc3ccccc32)cn1	-3.262%
COc1ncccc1CNC(=O)c1cccc(C)n1	6.477%
Cc1cc(C2CCCN2Cc2ccc(S(=O)(=O)N(C)C)o2)on1 (stereo not drawn)	125.1%
Cc1cnc(C2CCCN(C(=O)c3c[nH]c(=O)[nH]c3=O)C2)s1 (stereo not drawn)	107.7%
CC(C)c1noc(CNc2cccc(-c3nnnn3C)c2)n1	-7.266%
CC(C)c1nnc2n1CC(CNc1cnc3ccccc3n1)CC2 (stereo not drawn)	-3.73%
Cc1nonc1CN(C)CC1(O)CCCN(CCC2CCCCC2)C1=O (stereo not drawn)	3.713%
CCC(NC(=O)c1cc(NC(C)=O)ccc1Cl)c1cc(C)ccn1 (stereo not drawn)	-8.351%
CCc1ccc(CN2CCN(c3ccc(Cl)nn3)CC2)nc1	-1.382%
O=C(CSC1CCc2ccccc2NC1=O)NCCO (stereo not drawn)	-0.2821%
Cc1ccc(OCC(C)NS(=O)(=O)N(C)C)cc1 (stereo not drawn)	-6.618%
CCn1c(CNC(=O)Nc2nc(C)c(C)o2)nc2ccccc21	89.34%
CCC(=O)N1Cc2nnc(C3CCOCC3)n2C(Cc2c[nH]cn2)C1 (stereo not drawn)	-1.737%
O=C(CNc1cc(F)ccc1OCC1CCCO1)N1CCOCC1 (stereo not drawn)	97.1%
CCN(C)CC1CCN(C(=O)Nc2ccc(-c3csnn3)cc2)C1 (stereo not drawn)	-9.21%
CC(C)c1nnc2n1CCN(C(=O)c1ccc3c(c1)NC(=O)CO3)C2	2.374%
CC(C)CN1CCCC1c1ccc(C(=O)Nc2cn(C)nn2)s1 (stereo not drawn)	6.317%
CC(=O)N(C)CC(=O)NC1(c2ccc(Br)cc2)CC1	-3.81%
O=C(NCCCN1CCOCC1)c1ccc(-c2ccccc2)[nH]c1=O	-4.893%
CC(C)c1ncc2c(n1)CN(Cc1ccc(C(N)=O)cc1)CC2	-9.095%
CNc1ncc(C(=O)N2CCC(c3ccccc3C(=O)O)C2)cn1 (stereo not drawn)	4.233%

SMILES	Percent Effect
CCC(CO)NC(=O)Nc1cc(F)ccc1SCC(F)F (stereo not drawn)	1.4%
Cc1cnn(CC2CCCN2Cc2nnc(-c3ccccc3)o2)c1 (stereo not drawn)	97.7%
CN1CCN(CC2CC2)C(=O)C12CCN(c1nccs1)CC2	-15.71%
COc1ccc(C(=O)N(C)Cc2nnc3ccccn23)cc1	104.5%
O=C(NC1CCCC1)C1CCN(c2cc(-n3ccnc3)ncn2)CC1	-4.5%
COc1cc(OC)cc(N2CCC(NCc3cc[nH]n3)C2)c1 (stereo not drawn)	-8.563%
COc1ccc(CN(Cc2cncn2C)CC2CCCO2)cc1OC.O=C(O)CC(O)(CC(=O)O)C(=O)O (stereo not drawn)	-10.71%
O=C(Nc1cccc(N2CCN(CC3CC3)CC2)c1)C1CCCO1 (stereo not drawn)	-16.14%
CCOCC(O)CN1CCN(C(=O)c2ccc(OC)cc2)CC1 (stereo not drawn)	101.3%
O=C(c1ccccn1)N1C[C@@H]2CC[C@H](C1)N(C(=O)CCN1CCCC1)C2	-10.03%
Fc1ccc(-c2nc(CNC3CCc4ncnn4C3)co2)cc1 (stereo not drawn)	119.4%
COc1cccc(OC)c1-c1ccnc2cc(CC(=O)NC3CC3)nn12	130.6%
O=S1(=O)COCCN1Cc1ccc(F)cc1Cl	116.6%
O=C(NCCc1cccnc1)c1ccc2nccn2c1	-5.38%
Cc1cc(C(=O)N2CCC3(CC2)CC(c2cccnc2)C(=O)N3)no1.O=C(O)C(F)(F)F (stereo not drawn)	102.9%
CC(=O)N1CCC(Cc2cnc(Nc3cc(C)on3)cn2)CC1	121.6%
CN(CC1CCOC1)S(=O)(=O)c1cccc(C(=O)N2CCCCCC2)c1 (stereo not drawn)	127.8%
CC(OCC1CC1)C(=O)Nc1nccn1Cc1ccccc1 (stereo not drawn)	-19.61%
Cc1cnc(CN(C)C2CCN(Cc3nc4ccccc4n3C)C2)o1 (stereo not drawn)	4.653%
CC(C)CNC(=O)[C@H]1C[C@@H]2CN(C(=O)NCC3CCCCC3)C[C@H]1O2	-20.2%
CC(C)Nc1nc2c(c(NC3CC3)n1)CCN(C1CCOCC1)CC2	-24.37%
Cc1csc(Nc2cc(C3CN(C(C)C)C3)nc(C)n2)n1	95.99%

SMILES	Percent Effect
CCOc1ccc(C(=O)N2Cc3cnc(CC(C)C)nc3C2)o1	-22.23%
CN(Cc1ccncc1)Cc1nccn1Cc1ccccc1	10.06%
CCN(CC)c1ccc(C(=O)NCC2(C(N)=O)CCOCC2)cn1	-5.685%
CC(Cn1cccn1)NC(=O)Nc1cccnc1 (stereo not drawn)	-4.722%
O=C(NC1CC1)c1cc(C2CC2)nc2onc(C3CCNCC3)c12	97.57%
Cc1nccc([C@H]2C[C@@H]3CCN(S(=O)(=O)N(C)C)C[C@H]3O2)n1	-8.198%
O=C(NC1CCN(Cn2nc(-c3ccccc3)oc2=O)CC1)C1CC1	15.64%
CCc1cnc(N2C[C@H]3C[C@H](C(=O)N(C)C)[C@@H](C2)O3)nc1	-23.08%
CS(=O)(=O)c1ccc(CNCC2CCN(CCO)CC2)cc1	-3.753%
CCn1ncc2c1C(COCC1CC1)N(C(=O)c1ccncn1)CC2.O=C(O)C(F)(F)F (stereo not drawn)	-5.083%
Cc1nnc(CNC(=O)CC2CCc3ccccc32)o1 (stereo not drawn)	1.636%
COCCN1CCO[C@@H]2CN(Cc3ccccc3OC)C[C@@H]2C1.O=C(O)C(F)(F)F.O=C(O)C(F)(F)F	1.646%
CCOCCN1CCN(CCc2nc3ccccc3c(=O)[nH]2)CC1	-16.1%
CCCC(C(=O)NC1CCN(S(C)(=O)=O)CC1)c1ccccc1 (stereo not drawn)	-7.418%
Nc1cc(-c2cc(O)cc(C(=O)O)c2)c2cc[nH]c2n1	-2.921%
O=C(Nc1nncs1)N1CCCN(C2CCCCC2)CC1	-4.459%
CC(C)CC(=O)N1CCC2(CC1)[C@@H]1CN(C(=O)N(C)C)C[C@@H]1C(=O)N2C	-15.87%
CCCn1[nH]cc/c1=N\C(=O)CN1CCC[C@H]1CO	0.9827%
O=C(CCn1cc(Cl)cn1)Nc1ncccn1	-3.476%
O=C(NCCNC(=O)c1scnc1Cl)c1ccccc1	-1.754%
COCc1csc(NC(=O)NCc2ccccn2)n1	11.42%
CO[C@H]1CN(C(=O)c2cc3ccccc3[nH]2)CC[C@H]1N	117%

SMILES	Percent Effect
Cc1cnn(CC2CN(Cc3csc(C(C)C)n3)CCO2)c1 (stereo not drawn)	144.1%
CCC(CC)N(Cc1cc(=O)n(C)c(=O)n1C)C1CC1	-2.422%
CC[C@H]1CN(C(=O)c2cnc(CN3CCCC3)s2)CC[C@@]1(C)O	12.41%
CN(C)c1ccc(-c2nnc([C@H]3CCN(C4CCCCC4)C3)o2)cc1	-10.19%
CC1(C)CNC(=O)c2nc(-c3nnc(-c4ccccc4)[nH]3)[nH]c2C1	3.309%
CCCc1nnc(NC(C)c2ccc3c(c2)OCCO3)o1 (stereo not drawn)	16.29%
O=C(NCc1cc[nH]n1)NCC(c1ccccc1Cl)N1CCCC1 (stereo not drawn)	3.552%
O=C(N[C@@H]1CCN(C(=O)C2CCOCC2)C[C@H]1O)c1ccccn1	2.955%
CCNC(=O)N(Cc1cccc(OC)c1)C1CCC(O)CC1 (stereo not drawn)	-8.682%
Cn1cccc1C(=O)NCc1cnc2n1CCN(c1ccccn1)C2	-1.189%
CCOCC(=O)N1CCC(CSCc2ccco2)CC1	4.494%
CCC(=O)N1CCCC1c1n[nH]cc1-c1ccccc1F (stereo not drawn)	184.8%
CC(C)[C@@H]1CN(Cc2ccccn2)C[C@H]1NS(=O)(=O)N(C)C	-0.7917%
COCCN1CCC(CNC(=O)C2(C#N)CCCC2)CC1	-6.048%
O=c1cc(Cn2cncn2)nc2n1CCCN(CC1CC1)C2	-9.621%
CN(C)C(=O)c1ccc2c(c1)N(C)C(CC(=O)NCCOCCO)CO2 (stereo not drawn)	24%
CCOC(=O)[C@@H]1[C@@H](OC)C(=O)N(C)C12CCN(C(=O)C(CC)CC)CC2	108.6%
O=C(O)C(F)(F)F.O=C(c1ccoc1)N1CCC2(CC1)COC(COc1ccccn1)C2 (stereo not drawn)	19.26%
CS(=O)(=O)NC1CCN(C(=O)c2ccc(Br)cc2)C1 (stereo not drawn)	2.662%
CNc1cccc(C2CCCN(C(=O)c3ccncc3)C2)n1 (stereo not drawn)	-7.86%
CCc1ncc(C(=O)N2CCCOC(Cn3cccn3)C2)cn1 (stereo not drawn)	5.482%
Cc1ccc(CN2CCC3(CCC(=O)N3CC(=O)N(C)C)CC2)s1.O=C(O)C(F)(F)F	113.5%

SMILES	Percent Effect
O=C(NCc1ccnc(O)c1)NCC1CCCC1	-3.505%
O=C(NC1CC1)[C@H]1C[C@H]2OCC[C@H]2N(CC2CC2)C1.O=C(O)C(F)(F)F	-11.18%
CN(C)CC(=O)N1Cc2nc(C(=O)NCc3ccncc3)oc2C1	-11.57%
c1nc2n(n1)CC(NCc1csc(-c3ccsc3)n1)CC2 (stereo not drawn)	-11.03%
Cc1nc(C)n(CC2CCCN(CCCOc3ccccc3)C2)n1 (stereo not drawn)	-19.22%
CCN(CC1CCCO1)S(=O)(=O)c1cc(NC(C)=O)ccc1C (stereo not drawn)	-4.974%
CC(C)N1CCCC2(CCN(C(=O)COCC(F)(F)C(F)F)C2)C1=O (stereo not drawn)	-9.489%
O=C(c1cc(-n2cccn2)ccn1)N1CCOc2ccc(F)cc21	11.86%
C[C@]1(O)CCN(Cc2cncs2)C[C@@H]1Oc1cccc(F)c1	4.149%
CNS(=O)(=O)c1cccc(CNC(=O)c2c(C)oc(C)c2C)c1	20.61%
CNC(=O)Cc1noc(-c2cc3c(s2)CCCC3)n1	9.229%
CN(Cc1noc(C2CC2)n1)C1CCN(CCc2cccs2)C1 (stereo not drawn)	86.2%
COc1ccc(CN2CCO[C@@H]3C[C@@H](C(=O)NC(C)C)C[C@H]32)cc1.O=C(O)C(F)(F)F	-0.6614%
CC(C)c1nnc(N2C[C@@H]3CC[C@H](C2)N(Cc2ccccc2)C3)s1	104.2%
CN(CCN1CCCC1=O)CC(c1cccs1)N1CCOCC1 (stereo not drawn)	-4.192%
O=C(CCc1ccccc1)C1CCCN(C(=O)c2ncc(F)cc2F)C1 (stereo not drawn)	-13.78%
Cc1nc(CN(C)C2CCN(CCCc3ccccc3)C2)no1 (stereo not drawn)	119.3%
Cc1cc(C)c(CNC(=O)N(C)Cc2nnc3n2CCC3)c(=O)[nH]1	2.2%
Cc1ccc(CN2C[C@@H](N(C)C)[C@H]3OCCC[C@H]32)o1.O=C(O)C(F)(F)F.O=C(O)C(F)(F)F	-10.94%
CC(=O)Nc1nc(C2CCN(C(=O)C3CCC3)CC2)cs1	103.4%
